# Source: PubChem
# An excerpt weighted towards active compounds, which were near 3.9% of everything screened.
# CF NFkB block: blocks PAF-induced NF-kB reporter in cystic fibrosis cells; KKLEB NF-kB-GFP reporter, GFP fluorescence overnight; inhibition, % at 5 µM; 360,000 tested, 0.86% active; AID 588850;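 active = at least 50% inhibition at 5 µM, scaled per plate between neutral and stimulator controls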;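 note: PAF is a Pseudomonas aeruginosa culture filtrate used as stimulus; plate controls were PAF-stimulated DMSO wells for no effect and unstimulated DMSO wells for full effect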
# Peg3 prom inh: reduces Peg3 promoter-driven luciferase expression in HeLa. HeLa PEG-Prom luciferase reporter, luminescence, overnight. inhibition, % at 20 µM. 360,000 tested, 1.7% active. AID 588405;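 active = inhibition of at least 50% at 20 µM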
# KKLEB cytotox: CF airway cell cytotoxicity counter-screen; KKLEB CF airway cells viability, ATPlite luminescence, overnight; hits give low values; cells stimulated with P. aeruginosa culture filtrate; activity change (cytotoxicity), % at 5 µM; 360,000 tested, 0.36% active;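 active = corrected activity change at or below -50% at 5 µM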
# HIF-2a inh: HIF-2a inhibition | 786-0 RCC cells HIF-2a reporter, luciferase luminescence, overnight | inhibition, % at 18.8 µM | 360,000 tested, 0.72% active | AID 624352;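 active = inhibition of the luminescence signal of 40% or more relative to plate controls, in a single-dose primary screen at 18.75 µM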
# TROY signal inh: blocks TROY-dependent signaling in reporter cells | Q293 LMP1-TROYcd NF-kB luciferase reporter, 4 h | inhibition, % at 10 µM | 360,000 tested, 0.98% active | AID 1347056;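 active = compounds whose plate-normalised and pattern-corrected inhibition of the luciferase reporter signal at the single screening dose is 50% or more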
# TWEAK Fn14 block: blocks TWEAK-Fn14 interaction in a reporter cell assay. TWEAK-stimulated Fn14 reporter cells, luciferase luminescence, 8 h. 360,000 tested, 2% active. AID 1159606. inhibition, % at 10 µM; in the data active = inhibition above about 50%
# Mdm2 MdmX conf: confirmation of inhibitors of human Mdm2/MdmX interaction, set 2 | shares compounds with HIF-2a inh | SaOS-2 split-luciferase Mdm2/MdmX complementation, luminescence | inhibition, % at 8 µM | 740 tested, 99% active | AID 504601;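 active = mean inhibition of the luminescence signal across two replicates at or above 26 percent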
# Target sequence (O15151 whole entry, looked up): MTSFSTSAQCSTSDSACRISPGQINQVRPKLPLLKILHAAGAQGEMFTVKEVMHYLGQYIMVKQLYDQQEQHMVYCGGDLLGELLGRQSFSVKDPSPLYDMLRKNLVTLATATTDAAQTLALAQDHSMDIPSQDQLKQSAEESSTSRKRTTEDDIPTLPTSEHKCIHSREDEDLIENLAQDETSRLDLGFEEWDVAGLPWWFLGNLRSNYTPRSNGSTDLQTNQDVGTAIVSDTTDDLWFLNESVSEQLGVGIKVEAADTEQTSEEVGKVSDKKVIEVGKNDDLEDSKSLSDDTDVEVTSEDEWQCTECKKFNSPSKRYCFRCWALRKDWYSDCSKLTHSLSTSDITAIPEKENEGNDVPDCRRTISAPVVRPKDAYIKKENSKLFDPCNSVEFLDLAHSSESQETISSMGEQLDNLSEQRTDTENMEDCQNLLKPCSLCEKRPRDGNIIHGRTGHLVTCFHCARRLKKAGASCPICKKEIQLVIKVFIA
# Target sequence (Q00987 whole entry, looked up): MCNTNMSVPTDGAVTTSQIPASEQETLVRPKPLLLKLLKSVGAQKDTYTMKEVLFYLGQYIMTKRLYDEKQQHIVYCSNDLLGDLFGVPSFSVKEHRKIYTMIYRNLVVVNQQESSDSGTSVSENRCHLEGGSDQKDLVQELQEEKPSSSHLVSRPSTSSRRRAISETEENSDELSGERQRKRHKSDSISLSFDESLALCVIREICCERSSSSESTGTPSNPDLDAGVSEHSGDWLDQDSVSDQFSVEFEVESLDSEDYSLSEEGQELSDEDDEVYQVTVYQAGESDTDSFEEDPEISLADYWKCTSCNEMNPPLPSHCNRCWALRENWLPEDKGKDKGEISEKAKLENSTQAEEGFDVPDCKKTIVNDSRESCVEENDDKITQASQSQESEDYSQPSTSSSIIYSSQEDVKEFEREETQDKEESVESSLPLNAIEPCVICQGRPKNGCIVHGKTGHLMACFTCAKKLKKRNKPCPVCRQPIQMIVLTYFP
# HIF-2a conf: confirmation of HIF-2a inhibitors; shares compounds with HIF-2a inh; 786-0 RCC cells, HIF-2a luciferase reporter luminescence, overnight; inhibition, % at 18.8 µM; 1,800 tested, 56% active; AID 651580;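 active = mean inhibition across four replicates of at least 40 percent at the single tested concentration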
# HIF-1a counter: counter-screen for HIF-2a inhibitors: HIF-1a inhibition in MiaPaCa-2 cells. shares compounds with HIF-2a inh. MiaPaCa-2 HIF-1a luciferase reporter, desferoxamine, overnight. inhibition, % at 18.8 µM. 1,800 tested, 72% active. AID 651589;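 active = mean inhibition of the reporter signal across four replicates at the single tested dose of 50% or more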
# * marks the source's active call; other numbers are inactive results; x = no result shown.
SMILES,CF NFkB block,Peg3 prom inh,KKLEB cytotox,HIF-2a inh,TROY signal inh,TWEAK Fn14 block,HIF-2a conf,HIF-1a counter,others
CN(C)/C=C/c1c([N+](=O)[O-])c2ccc(O)cc2n1-c1ccccc1,83.6*,51.8*,-2.9,28.1,18.4,48.5,x,x,Mdm2 MdmX conf=90.2*
CN(C)CC[C@@H](c1ccc(Cl)cc1)c1ccccn1,-21.2,-14.1,2.6,5.5,7.3,-12.1,x,x,
CCOC(=O)Cc1csc(N/N=C/c2ccccc2)n1,-17.5,-128.6,6.6,40.5*,-31.8,-3.4,38.1,6.3,
c1ccc(-n2nnnc2Sc2ncnc3sc4c(c23)CCCC4)cc1,82.5*,68.5*,-51.8*,40.7*,73.0*,99.5*,14.8,62.4*,
Cc1cc(F)ccc1S(=O)(=O)Nc1ccccc1C(=O)Nc1ccccc1-c1nc2ccccc2[nH]1,74.0*,95.7*,-59.3*,3.5,69.7*,102.5*,x,x,Mdm2 MdmX conf=97.2*
COc1ccc(N=C2NN=C(c3ccc4c(c3)OCCO4)CS2)cc1,1.3,-225.5,-8.0,-140.5,7.4,6.9,x,x,
CCc1ccc2c(c1)NC(=O)C2(C)Cc1cccc(F)c1 (stereo unspecified),5.2,14.9,-3.6,9.2,7.8,5.6,x,x,
CCCCCCCCN1C(=O)[C@H](CC(=O)N2CCN(C(=O)c3ccco3)CC2)C[C@@]2(C(=O)OCC)CCCC=C12,x,x,x,-3.5,3.7,9.5,x,x,
CCc1ccc(OCC(=O)NC(NC(=S)Nc2ccccc2C)C(Cl)(Cl)Cl)cc1 (stereo unspecified),14.9,60.8*,6.0,40.8*,51.1*,43.9,-5.7,63.6*,
CN(C)S(=O)(=O)c1ccc(SCC(=O)Nc2cccc(S(=O)(=O)N3CCCC3)c2)nc1,-12.4,10.6,7.3,3.5,9.5,22.6,x,x,
O=C(Nc1ccc(N2CCOCC2)cc1)C1CCN(S(=O)(=O)c2cccc(C(F)(F)F)c2)CC1,4.3,14.8,3.8,5.0,11.4,6.9,x,x,
CC(C)n1cnc2c(NCc3ccccc3)cc(N[C@H](C)CO)cc21,14.6,66.9*,-18.4,-28.8,6.8,2.1,x,x,Mdm2 MdmX conf=88.7*
Cn1c(=O)c([N+](=O)[O-])c(Cl)c2ccccc21,72.1*,105.5*,-50.2*,96.9*,22.9,-21.0,82.8*,105.8*,
CC(C)Cc1cc(C(=O)N2CCN(C(c3ccccc3)c3ccccc3)CC2)no1,25.2,18.2,-14.5,7.7,5.8,6.2,x,x,
CC1=C/C(=N\OS(=O)(=O)c2ccccc2)C(C)=CC1=O,-7.2,106.5*,-13.3,64.8*,0.4,-23.5,x,x,Mdm2 MdmX conf=102.7*
CC(C)C1C(=O)N(Cc2cn(Cc3ccco3)nn2)CCS(=O)(=O)N1Cc1ccc(-c2cccc(N(C)C)c2)cc1 (stereo unspecified),-5.8,20.0,-1.2,4.6,-6.7,-3.9,x,x,
Cc1ccc(NC(=S)/C(C#N)=C2/Nc3ccccc3S2)cc1,43.0,29.6,5.0,67.9*,41.4,39.5,39.5,55.7*,
C#CCN(C[C@@H]1[C@@H](OC(=O)NCC2CCCCC2)[C@@H](OC(=O)NCC2CCCCC2)Cn2c(=O)ccc(=O)n21)S(=O)(=O)c1ccc(C)cc1,106.0*,105.5*,-96.6*,96.7*,73.9*,106.9*,99.3*,107.3*,
O=[N+]([O-])c1c(Nc2ccccc2O)cc(N2CCOCC2)c2nonc12,-4.9,23.8,-13.8,50.8*,3.7,-29.5,22.5,71.6*,
CCOc1ccc(-c2c(C#N)c(N)nc3sc(C(=O)c4ccccc4)c(N)c23)cc1,11.8,6.6,-31.3,71.8*,89.1*,76.4*,0.3,63.4*,
O=C(NCc1ccccc1)C(=O)Nc1cccc(C(=O)O)c1,-6.4,31.4,0.3,57.6*,-26.5,8.7,71.4*,-38.1,
O=C1NC2c3c(I)sc(I)c3C(=O)C2O1 (stereo unspecified),-15.5,105.9*,9.1,52.6*,6.7,30.9,4.4,48.1,
O=C(C(=Cc1ccc(F)cc1)C(=O)c1ccccc1)c1ccccc1,36.6,99.6*,-6.6,84.8*,-56.4,78.0*,43.3*,102.3*,
Cc1ccsc1C(=O)NCCc1ccc(S(N)(=O)=O)cc1,-12.8,-0.9,-8.2,8.3,8.8,3.3,x,x,
COc1cc(OC)nc(Nc2nc(C(N)CCc3ccccc3)cs2)n1 (stereo unspecified),11.1,15.7,-17.2,16.4,3.9,-32.4,x,x,
SMILES,CF NFkB block,Peg3 prom inh,KKLEB cytotox,HIF-2a inh,TROY signal inh,TWEAK Fn14 block,HIF-2a conf,HIF-1a counter,others
COc1ccc(Nc2ncc(C(=O)O)c3ccccc23)cc1,17.3,6.2,-5.8,-30.3,-25.6,-11.7,x,x,
COc1ccc2cc(CCNC(=O)c3ccc4c(c3)OCO4)c(=O)[nH]c2c1,-24.1,11.1,-9.7,38.2*,0.8,15.0,-11.7,3.1,
Cc1cc(S(=O)(=O)NCc2ccc(N3CCN(C)CC3)cc2)c(C)s1,-17.7,7.1,7.9,8.3,-7.2,10.1,x,x,
O=C1/C(=C/c2ccccc2[N+](=O)[O-])COc2ccccc21,86.1*,105.6*,-70.7*,61.3*,33.2,93.5*,-104.0,103.0*,
Cc1cc(C(=O)N/N=C/c2cccc([N+](=O)[O-])c2)c(C)n1-c1ccccc1,2.3,-155.1,-7.2,-140.4,5.0,-5.7,x,x,
Cc1nn(C)c(C)c1NC(=O)CSc1nc(-c2ccccc2F)nc2c1cnn2-c1ccccc1,-1.8,6.8,-4.0,-2.2,11.2,0.0,x,x,
CC(C)N1CCc2c(sc(NC(=O)c3ccc([N+](=O)[O-])o3)c2C(N)=O)C1,78.8*,104.1*,9.0,90.3*,7.1,-4.8,79.1*,103.4*,
COc1cc(NC(=O)Nc2ccccc2OC)c(OC)cc1NC(=O)CN1CCCCC1,-4.4,-13.3,-2.0,-14.4,-12.7,5.5,x,x,
COc1ccc(Cl)cc1C(=O)NC(=S)Nc1cc(-c2nc3ccccc3[nH]2)ccc1C,11.1,-58.7,-31.0,-148.8,1.0,-6.0,x,x,
COC(=O)COc1ccc(S(=O)(=O)NCCC2=CCCCC2)cc1Cl,-9.6,15.1,12.0,56.6*,7.3,-5.5,22.1,-9.3,
O=Cc1s/c(=N\S(=O)(=O)c2ccccc2)n(CCCCl)c1Cl,89.3*,108.8*,-68.8*,96.4*,35.1,96.2*,93.4*,101.7*,
CCN1C/C(=C/c2ccc(OC)c(O)c2)C(=O)/C(=C/c2ccc(OC)c(O)c2)C1,-31.2,-7.2,-24.4,4.9,3.5,23.4,x,x,Mdm2 MdmX conf=53.0*
Cc1csc(NC(=O)CCc2c(C)nc3cc(-c4ccc(Cl)cc4)nn3c2C)n1,1.3,-4.4,-4.8,81.0*,30.0,62.3*,92.1*,54.5*,
